# Source: PubChem BioAssay
# This is a sample that favours compounds with a hit; in the whole collection about 18% have one here.
# HepG2 tox = qHTS for Inhibitors of TGF-b: Cytotox Counterscreen; HepG2 CAGA-GFP viability, ATP luminescence, 18 h; 0.76% of 410,000 active; AID 588856, 2011; Potency, µM (doses to about 46.1 µM), for the others: at the highest dose activity change, negative = cytotoxicity, usual class: cytotoxic; further: potency means the concentration at half of the fitted maximal effect
#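 CellTiter-Glo luminescence gave cytotoxicity after 18 hours at 37 degrees C. The cells were HepG2 CAGA-GFP in 1% FBS DMEM, stimulated with 500 pg/mL TGF-beta after compound addition. %Activity was normalised to no-cell wells (complete cell-killing) and DMSO (no toxicity), and curves were fitted and classified.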
# DT40 TDP1 CPT = qHTS for Inhibitors of human tyrosyl-DNA phosphodiesterase 1 (TDP1): qHTS in cells in presence of CPT | chicken DT40 Tdp1-/-;hTDP1 cells + 20 nM CPT, ATP luminescence, 48 h | Potency, µM (top dose mostly 46.2 µM), for the others: top-dose activity change, negative = growth inhibition, usual class: inhibitors | 12% of 420,000 active | AID 686979, 2013; further: potency means the concentration at half of the fitted maximal effect; on the % scale 0 is the no-effect control and ±100 the full control effect; nearly all actives have a fitted effect of over 55% in size
#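 Cell growth measured by CellTiter-Glo luminescence after a minimum 48 h, 37 C compound exposure with 20 nM CPT in Tdp1-knockout DT40 cells stably expressing hTDP1, seeded 400/well; qHTS titration format.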
# TDP1 cell noCPT = qHTS for Inhibitors of human tyrosyl-DNA phosphodiesterase 1 (TDP1): qHTS in cells in absence of CPT; DT40 Tdp1-/- hTDP1 cells, no CPT, ATP luminescence, 48 h; Potency, µM (series often up to 46.2 µM), inactives show at the highest dose activity change, negative = growth inhibition, hits mostly inhibitors; 15% of 420,000 active; AID 686978, 2013; further: potency means the concentration at half of the fitted maximal effect; on the % scale 0 is the no-effect control and ±100 the full control effect; nearly all actives have a fitted effect of over 55% in size
#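 Luminescent ATP content (CellTiter-Glo) served as the growth readout. Knockout chicken DT40 cells expressing human TDP1 were exposed to compounds without camptothecin for a minimum 48 hr at 37 °C.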
# TGFb SMAD3 inh = qHTS for Inhibitors of TGF-b. HepG2 CAGA-GFP TGF-b/SMAD3 reporter, GFP fluorescence, 18 h; TGF-beta stimulated, 500 pg/mL final. Potency, µM (top dose mostly 46.1 µM), inactives show top-dose activity, negative = inhibition, actives largely listed as inhibitors. 1.2% of 410,000 active; further: potency means the concentration at half of the fitted maximal effect; on the % scale 0 is the no-effect control and ±100 the full control effect; nearly all actives have a fitted effect of over 65% in size
#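 Smad-responsive CAGA-GFP expression was quantified in HEPG2 cells exposed to compounds and 500 pg/mL final TGF-beta for 18 h at 37 degrees C; unstimulated wells defined full inhibition.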
# IL-1B inflam inh = qHTS for Inhibitors of Inflammasome Signaling: IL-1-beta AlphaLISA Primary Screen; THP-1 LPS/ATP IL-1B secretion, AlphaLISA, 16 h; stronger effect = lower value; activity change, % at 57.5 µM; 4.7% of 360,000 active; in the data active means activity change below about -50%; inconclusive means mostly about -30% to -49%; further: on the % scale 0 is the no-effect control and ±100 the full control effect
#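 Secreted IL-1B measured by AlphaLISA bead assay after 16 h compound exposure of THP-1 cells; compounds (final up to 57.5 uM) added 1 h before LPS (250 ng/mL) and ATP (1.25 mM) stimulation; lower signal means less secretion.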
# TDP1 block = qHTS Assay for Inhibitors of Tyrosyl-DNA Phosphodiesterase (TDP1). Tyrosyl-DNA phosphodiesterase 1 (Homo sapiens), Q9NUW8. recombinant TDP1, AlphaScreen DNA substrate cleavage. Potency, µM (top dose mostly 130 µM), inactives show at the highest dose activity change, negative = inhibition, usual class: inhibitors. 0.28% of 350,000 active. AID 485290, 2010; further: potency means the concentration at half of the fitted maximal effect; on the % scale 0 is the no-effect control and ±100 the full control effect; nearly all actives have a fitted effect of over 40% in size
# Target sequence (Q9NUW8 whole entry, looked up): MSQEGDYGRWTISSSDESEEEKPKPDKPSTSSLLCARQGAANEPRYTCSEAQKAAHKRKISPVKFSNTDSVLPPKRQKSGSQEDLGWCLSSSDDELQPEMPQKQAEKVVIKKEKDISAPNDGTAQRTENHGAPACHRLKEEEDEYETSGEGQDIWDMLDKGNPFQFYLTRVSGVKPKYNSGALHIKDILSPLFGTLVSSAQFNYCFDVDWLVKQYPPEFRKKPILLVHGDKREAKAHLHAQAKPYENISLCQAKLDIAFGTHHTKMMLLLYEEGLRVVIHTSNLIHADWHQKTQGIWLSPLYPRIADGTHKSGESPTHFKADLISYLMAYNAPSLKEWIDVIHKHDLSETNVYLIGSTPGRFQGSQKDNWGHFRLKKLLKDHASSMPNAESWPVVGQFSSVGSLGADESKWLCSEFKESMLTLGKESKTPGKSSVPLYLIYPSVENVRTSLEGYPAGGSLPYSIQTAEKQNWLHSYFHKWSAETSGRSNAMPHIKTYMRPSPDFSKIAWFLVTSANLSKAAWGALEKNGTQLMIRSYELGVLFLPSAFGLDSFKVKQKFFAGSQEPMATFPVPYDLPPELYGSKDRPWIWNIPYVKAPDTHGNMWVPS
#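 Recombinant human Tdp1 (E. coli-expressed, 1 nM final) preincubated with compounds 15 min at room temperature, then 5'-biotin/3'-phosphotyrosine-FITC DNA substrate (15 nM final) added for 5 min. AlphaScreen beads (10 ug/ml final) added 10 min; cleavage lowers signal.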
# * = called active by the depositor; ? = inconclusive; · = no result given; [ ] = remark or other dose. Unless noted, the call rests on the fitted dose curve; in most records, active means well fitted curve in the direction sought with a large enough effect; inconclusive means small, poorly fitted or top-dose-only effect, or another doubt; inactive means no such curve, though single readings can be large; an effect the other way counts as inactive or inconclusive.
SMILES,HepG2 tox,DT40 TDP1 CPT,TDP1 cell noCPT,TGFb SMAD3 inh,IL-1B inflam inh,TDP1 block
CC1(C)OC(=O)C2=C(C[C@@H](C3CCCC3)O[C@H]2CCc2cccc(Cl)c2)O1,·,-26.4%,?,·,43.0,·
CC1(C(=O)Nc2ccc3c(c2)OCCO3)CCN1Cc1csc2ccccc12 (stereo not drawn),-23.1%,?,?,-27.2%,-14.8,·
O=c1[nH]c(N/N=C/c2cc3c(cc2[N+](=O)[O-])OCO3)nc2ccccc12,6.2%,-25.0%,-16.8%,-2.8%,29.0,5.7%
COc1ccc(C(CNC(=O)c2ccc(NS(=O)(=O)c3cccc([N+](=O)[O-])c3)cc2)N2CCOCC2)cc1 (stereo not drawn),1.6%,8.2%,-9.8%,-8.7%,9.2,3.8%
Cc1nn(-c2ccc(Cl)cc2)c(Cl)c1/C=C(\C#N)C(N)=O,-22.1%,?,?,-2.4%,-6.0,0.0%
Cn1c(Oc2ccccc2NCc2cc(Br)ccc2O)cc(=O)n(C)c1=O,-42.4%,18.4µM*,23.1µM*,?,9.3,4.6%
CCOC(=O)N1CCN(C(=O)Cn2nc(C)n3nc(-c4ccc(CC)cc4)cc3c2=O)CC1,-0.7%,16.4µM*,20.6µM*,-2.5%,12.5,0.9%
O=C(c1cc(F)ccc1F)C1CCCN(Cc2cccn2-c2ccccn2)C1 (stereo not drawn),-29.1%,?,?,-19.3%,?,·
CCCN(CCC)S(=O)(=O)c1ccc(C(=O)Nc2nnc(-c3cccc(OC)c3)o2)cc1,-9.1%,5.8µM*,5.17µM*,-20.1%,43.9,2.6%
CN(C)c1ncc2nc(-c3ccccc3)c(=O)n(CCc3ccccc3)c2n1,·,-6.3%,2.3%,·,·,·
CCC(CC)C(=O)Nc1ccc2nc(SCC(=O)N3CCCC3)sc2c1,-19.3%,?,20.6µM*,0.0%,·,-0.5%
C/C(Cn1nnc([N+](=O)[O-])n1)=N\NC(=O)c1ccccc1O,-19.4%,14.6µM*,18.4µM*,-41.9%,-4.4,2.6%
COc1ccc(CNC(=O)c2ccc3c(c2)N(Cc2ccccc2)C(=O)c2ccccc2S3(=O)=O)cc1,0.7%,?,-23.2%,·,·,6.9%
O=C(Nc1cccc2ncccc12)c1cccnc1,-0.7%,-11.4%,-21.8%,10.8%,28.4,0.0%
CN(CC(=O)NCCc1ccc(S(N)(=O)=O)cc1)S(=O)(=O)c1cccc2nsnc12,-5.1%,-24.3%,7.6%,3.3%,42.3,2.5%
C/C(Cn1nnc([N+](=O)[O-])n1)=N\NC(=O)c1ccc(O)cc1,-31.0%,14.6µM*,13µM*,11.2µM*,40.6,2.6%
COc1ccccc1N1CCN(CC(O)COc2ccc(C)cc2C(C)(C)C)CC1 (stereo not drawn),15.8µM*,?,18.4µM*,?,·,6.5%
COc1ccc(Nc2cc(C(=O)NCc3ccccn3)c3ccccc3n2)c(OC)c1,·,·,·,·,·,7.2%
C=C1CCC[C@]2(C)C[C@H]3OC(=O)C(CN(C)CC(OC)OC)[C@H]3CC12 (stereo partly drawn),-2.6%,?,?,?,-91.6*,·
O=C(CNS(=O)(=O)c1ccc(Cl)c(C(F)(F)F)c1)NC1CCCCC1,-22.8%,?,-3.2%,2.5%,6.8,0.7%
N=C1C(c2nc3ccccc3s2)=C(O)CN1Cc1ccccc1,-18.5%,7.31µM*,4.61µM*,0.0%,-0.1,5.7%
CC1CCC(NC(=O)CN2C(=O)NC3(CCCCC3C)C2=O)CC1 (stereo not drawn),1.7%,-0.4%,9.5%,6.4%,-0.7,0.9%
COc1cc2nc(N3CCCN(C)CC3)nc(N(C)C)c2cc1OC,·,?,17.8µM*,·,·,·
O=C(C1CCCN(S(=O)(=O)c2cccc3nonc23)C1)N1CCN(c2ccccc2)CC1 (stereo not drawn),0.4%,?,22.4µM*,-8.9%,-50.6*,6.8%
COc1cccc(CN2CCNC(=O)C2CC(=O)N(C)C2CCOCC2)c1OC (stereo not drawn),3.7%,-1.5%,-1.8%,21.3%,4.9,1.3%
SMILES,HepG2 tox,DT40 TDP1 CPT,TDP1 cell noCPT,TGFb SMAD3 inh,IL-1B inflam inh,TDP1 block
CN(Cc1ccccn1)C(=O)c1cc(COc2ccc(F)c(F)c2)on1,-29.1%,18.4µM*,?,-0.8%,-14.3,·
C(=N\Nc1ncnc2ccccc12)/c1ccccc1,-61.8%,3.66µM*,4.61µM*,?,48.7,5.9%
COc1ccc(CCNCCN2CCOCC2)cc1,8.6%,2.7%,-14.0%,-3.2%,5.8,·
COc1ccc(NC(=S)Nc2cc(C)[nH]n2)cc1Cl,-3.0%,?,18.4µM*,-6.7%,?,-8.0%
CCCC(=O)c1cc(O)c(O)cc1O,·,?,17.2µM*,·,·,?
COc1ccc(NC(=O)COC(=O)c2c3c(nc4ccccc24)CCCC3)cc1Cl,-3.9%,20.6µM*,7.31µM*,?,?,2.3%
CC(C)c1nc2sc3c(NCc4ccco4)ncnc3c2c2c1COC(C)(C)C2,-48.4%,18.4µM*,23.1µM*,?,?,2.1%
CC(C)Sc1nnc2n(CCc3ccccc3)c(=O)c3c4c(sc3n12)COC(C)(C)C4,4.3%,23.1µM*,20.6µM*,8.0%,9.4,·
COc1ccc(NC(=O)CC2Nc3cc(C)c(C)cc3NC2=O)c([N+](=O)[O-])c1 (stereo not drawn),0.4%,?,5.8µM*,-12.1%,-6.1,6.0%
COc1ccc(F)cc1C(=O)C1CCCN(Cc2cccn2-c2ccccn2)C1 (stereo not drawn),-24.8%,?,16.4µM*,7.5%,-16.8,2.7%
CCN(CC)c1nc(C=Cc2ccc(N(C)C)cc2)c2nccnc2n1,-3.0%,23.1µM*,20.6µM*,48.8%,-24.1,·
COc1cccc(C(CNC(=O)C(c2ccccc2)c2ccccc2)N(C)C)c1 (stereo not drawn),-7.9%,-28.0%,?,-2.2%,-23.6,29.2%
O=C(NN=C1CCCC1)c1ccccc1[N+](=O)[O-],-1.7%,57.0%,5.1%,1.6%,11.2,39.8µM*
